High-throughput results as filed in PubChem.
Compounds with a hit are over-represented: about 2.3% of the library has one in this group of screens.
CHRM1 agonist: human M1 muscarinic receptor agonism | P11229 | CHO-K1 hM1, Fluo-8 calcium fluorescence, agonist mode; 0% DMSO, 100% acetylcholine EC100 | activation, % at 3 µM | hit rate 0.33% among 360,000 | AID 588814;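 active = activation above the run's mean compound activation plus 3 SD, cut at about 16% in these data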;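 note: peak over basal fluorescence ratio within a 140 s kinetic read after compound addition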
Target sequence (P11229 whole entry, looked up): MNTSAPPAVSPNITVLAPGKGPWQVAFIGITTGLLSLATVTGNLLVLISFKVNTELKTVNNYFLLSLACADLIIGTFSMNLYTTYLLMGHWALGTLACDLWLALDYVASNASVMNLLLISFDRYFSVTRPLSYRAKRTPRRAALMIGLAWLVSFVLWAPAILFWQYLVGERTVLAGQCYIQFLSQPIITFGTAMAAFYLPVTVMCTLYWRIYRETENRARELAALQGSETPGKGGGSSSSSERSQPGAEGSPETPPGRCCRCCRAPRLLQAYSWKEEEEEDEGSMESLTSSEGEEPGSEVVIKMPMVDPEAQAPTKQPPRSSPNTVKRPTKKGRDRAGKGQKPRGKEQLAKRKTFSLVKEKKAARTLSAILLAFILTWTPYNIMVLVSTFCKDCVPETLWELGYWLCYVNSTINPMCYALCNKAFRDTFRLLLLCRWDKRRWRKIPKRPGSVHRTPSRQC
CHO-K1 Ca antag: nonselective inhibitor or artifact in parental CHO-K1 cells. ATP-induced calcium, Fluo-8 fluorescence. inhibition, % at 3 µM. hit rate 0.6% among 360,000. AID 602250;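 active = inhibition above a per-plate cutoff, the plate's mean sample inhibition plus 3 SD, cut at about 24% in these data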
M1 PAM: human CHRM1 positive allosteric modulation; activation, % at 3 µM; CHO-K1 hM1, Fluo-8 calcium fluorescence, ACh EC20; 0% = ACh EC20, 100% = maximal ACh; P11229; hit rate 0.088% among 360,000; in the data active = activation above about 19%, passing the limit was not always enough
CHO-K1 Ca PAM: counter-screen for M1 PAMs: effect in parental CHO-K1 cells. ATP EC20, Fluo-8 calcium fluorescence; 0% at ATP EC20, 100% at ATP max. activation, % at 3 µM. hit rate 0.02% among 360,000. AID 602247;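 active = activation above the run cutoff, the mean activation of all test compounds plus 3 SD, cut at about 40% in these data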;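 note: peak over basal fluorescence ratio in a 140 s read after ATP addition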
CHO-K1 Ca ag: nonselective activator or artifact in parental CHO-K1 cells | Fluo-8 calcium fluorescence; scaled to maximal ATP response, vehicle zero | activation, % at 3 µM | hit rate 0.48% among 360,000 | AID 602248; in the data active = activation above about 15%;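 note: untransfected CHO-K1 host cells lacking M1 receptor as counterscreen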
CHRM1 antagonist: blocks human M1 muscarinic receptor; AID 588852; inhibition, % at 3 µM; hit rate 1.3% among 360,000; CHO-K1 hM1, Fluo-8 calcium fluorescence, ACh EC80 antagonist; P11229;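 active = percent inhibition above its own plate's cutoff, namely the mean of that plate's compound wells plus 3 SD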;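 note: peak over basal fluorescence ratio during 140 s after agonist addition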
Each line names hits and unclear results; the compound was inactive in the other large screens.

CCCCn1c(N)c(N(CC(C)C)C(=O)c2oc3c(Cl)cccc3c2C)c(=O)[nH]c1=O	none
Cc1ccc(NC(=O)c2ccccc2NS(=O)(=O)c2ccc(Cl)s2)cc1S(=O)(=O)N1CCOCC1	CHO-K1 Ca ag 15.5
Cn1c(N2CCCC2)nc2c1c(=O)n(Cc1ccc(Cl)cc1)c(=O)n2C	none
Cc1ccc(-c2nn(-c3ccccc3)cc2C(=O)Nc2cccc(S(=O)(=O)NC3=NCCC3)c2)cc1	CHO-K1 Ca antag 34
CCc1ccc(Cn2nnc(C(=O)Nc3cccc(C)c3)c2N)cc1	none
Cc1ccc(CNC(=O)c2ccc3c(c2)NC(=O)CS3)cc1	none
COc1cc([N+](=O)[O-])ccc1N=Nc1c(N)[nH]n(-c2ccccc2)c1=O	CHO-K1 Ca ag 17
O=C(NCCN1CCCCC1)c1cc(Cl)ccc1Cl	none
COc1ccc(CCNC(=O)C(=O)N2CCCC2)cc1OC	none
Cc1ccc(C)c(OCC(=O)Nc2ccc(S(=O)(=O)Nc3ncccn3)cc2)c1	none
COCCN1CCc2[nH]c(=S)[nH]c(=O)c2C1	none
COc1ccccc1N1CCN(C(=O)C2CCCN(S(=O)(=O)c3ccc4c(c3)CCCN4C(C)=O)C2)CC1 (configuration not stated)	none
COC(=O)C1C2CCC(C2)C1C(=O)OCC(=O)c1ccc(C)cc1 (configuration not stated)	CHO-K1 Ca antag 27
O=C1COc2ccc(S(=O)(=O)CCC(=O)N3CCN(c4cccc(C(F)(F)F)c4)CC3)cc2N1	CHO-K1 Ca ag 17
COc1ccc(C(=O)NNC(=S)NC(=O)c2cccnc2)cc1	none
Cc1ccc(-c2c(C(=O)N/N=C/c3ccc(C)o3)nnn2-c2nonc2N)cc1	none
CCN(CC)CCOC(=O)C(Cc1ccco1)Cc1cccc2ccccc12 (configuration not stated)	CHRM1 antagonist 59
O=C(NCCN1CCOCC1)c1ccc(Cl)c(S(=O)(=O)N2CCCCC2)c1	CHRM1 antagonist 49.4
CCCCNC(=O)Cc1coc2ccc3ccccc3c12	CHO-K1 Ca antag 27
O=C(NC1CCCCC1)C(=O)c1c(-c2ccccc2)[nH]c2ccccc12	CHO-K1 Ca antag 27
COc1ccc(CC(N)c2csc(Nc3cc(NCc4ccco4)ncn3)n2)cc1 (configuration not stated)	none
CN(C(=O)COC(=O)c1cc(S(=O)(=O)N2CCOCC2)ccc1F)C1CCS(=O)(=O)C1 (configuration not stated)	none
CN(C)S(=O)(=O)c1ccc(C(=O)NCc2nnc(SCC(=O)Nc3ccc(F)cc3)n2-c2ccc(F)cc2)cc1	none
C(=C\c1ccccc1)/CN1CCN(C(c2cccs2)c2nnnn2-c2ccc3c(c2)OCCO3)CC1 (configuration not stated)	CHRM1 antagonist 90
O=C(C[C@H]1C/C=C\CC[C@H](Cc2ccc(F)cc2)C(=O)O[C@@H](c2ccccc2)CNC1=O)N[C@@H](CO)Cc1ccccc1	none
COc1cccc(N2CCN(c3ncnc4c3[nH]c3ccc(F)cc34)CC2C)c1 (configuration not stated)	CHO-K1 Ca antag 55, CHRM1 antagonist 83
COc1cc(NC(=O)[C@@H](NC(=O)c2ccco2)C(C)C)c(OC)cc1NC(=O)c1ccccc1	none
Nc1ccc(-c2c3ccc(=O)cc-3oc3cc(O)ccc23)cc1C(=O)O	CHRM1 agonist 278, CHO-K1 Ca antag 27, CHO-K1 Ca ag 133, CHRM1 antagonist 55
O=C(O)c1ccccc1C(=O)c1ccc(N2CCCC2)c([N+](=O)[O-])c1	none
Cc1c(N/C(=N/S(=O)(=O)c2ccccc2)c2ccc(Cl)cc2)c(=O)n(-c2ccccc2)n1C	none
CCn1nc(C(=O)N2CCN(Cc3nc4ccccc4s3)CC2)c2ccccc2c1=O	CHRM1 antagonist 38.5
Cc1cc(Nc2ccccc2)n(CCO)n1	none
CCC1(c2ccc(F)cc2)NC(=O)N(CC(=O)N2CCc3ccccc32)C1=O (configuration not stated)	CHRM1 agonist 23.9
COc1cc(C2SCC(=O)N2CCCN(C)C)cc(OC)c1OC (configuration not stated)	CHRM1 antagonist 29
Cc1ccc(-c2cc(C(=O)N3CCN(c4ccccc4O)CC3)c3ccccc3n2)o1	CHRM1 antagonist 42
